# RE007 growth inh: less growth of the S. pombe RE007 Vpr strain; S. pombe RE007 Vpr strain, BacTiter-Glo ATP luminescence, 24 h; Potency, µM (titrated, usually from 92.2 µM), for inactives: at the top dose activity change, negative = less growth, usual class: inhibitors; actives 0.21% (n = 360,000); active means well fitted falling curve with a large enough effect; inconclusive means small, poorly fitted or top-dose-only effect; inactive means no such curve, though single readings can be large or run the other way; further: potency means the concentration at half of the fitted maximal effect; on the % scale 0 is the no-effect control and ±100 the full control effect; nearly all actives have a fitted effect of over 50% in size
#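 Fission yeast RE007 carrying one integrated HIV-1 vpr copy, seeded at OD 0.01 in PMG+AL medium with 23 nL pinned compound. Grown 24 h at 30 degrees; viability read by BacTiter-Glo luminescence after 5 min.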
# NS1 function inh: inhibitors of influenza NS1 protein function; Potency, µM (doses to about 46.1 µM), for inactives: top-dose activity, positive = more growth; actives 0.4% (n = 270,000); further: potency means the concentration at half of the fitted maximal effect; actives are rising curves; nearly all actives have a fitted effect of over 50% in size
#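 Growth recovery, yeast-based: influenza A NS1 expressed in S. cerevisiae causes slow growth, and suppressors are detected by OD600. The parent strain without NS1 is used as positive control.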
# Pf growth 96h: P. falciparum growth inhibition at 96 hour, primary screen for plastid delayed-death inhibitors; P. falciparum luciferase reporter growth, 96 h; Potency, µM (doses to about 28.7 µM), without a hit: top-dose activity change, negative = inhibition, usual class: inhibitors; actives 6.9% (n = 320,000); active means well fitted inhibition curve with a large enough effect; inconclusive means small, poorly fitted or top-dose-only effect, or another doubt; inactive means no such curve, though single readings can be large or run the other way; further: potency means the concentration at half of the fitted maximal effect; on the % scale 0 is the no-effect control and ±100 the full control effect
#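 96 h incubation, 37 C, 5% CO2, of luciferase-reporter P. falciparum-infected RBCs (2% hematocrit, 0.05% parasitemia final) with test compounds; endpoint luminescence.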
# SARS PLP yeast: SARS-CoV PLP inhibition in yeast. AID 485353. Potency, µM (highest dose often 32.9 µM), for inactives: at the highest dose activity, positive = growth rescue, most hits filed as activators. S. cerevisiae expressing SARS-CoV PLpro, growth rescue. actives 0.19% (n = 330,000); further: potency means the concentration at half of the fitted maximal effect; 0% is about no effect; nearly all actives have a fitted effect of over 55% in size
# Pf growth 48h: inhibits P. falciparum growth in the first generation, 48 h; Potency, µM (titrated, usually from 28.7 µM), without a hit: top-dose activity change, negative = inhibition, most hits filed as inhibitors; P. falciparum luciferase growth in erythrocytes, 48 h; actives 5.9% (n = 310,000); active means well fitted inhibition curve with a large enough effect; inconclusive means small, poorly fitted or top-dose-only effect, or another doubt; inactive means no such curve, though single readings can be large or run the other way; further: potency means the concentration at half of the fitted maximal effect; on the % scale 0 is the no-effect control and ±100 the full control effect
#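 Cell-based growth assay: transgenic P. falciparum expressing firefly luciferase, cultured in red cells within RPMI 1640 containing 0.5% w/v Albumax, 24 mM bicarbonate and gentamycin. A drop in luciferase activity indicates inhibition.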
# Flu NS1 inh: influenza NS1 function inhibition validation; AID 492980; shares compounds with NS1 function inh; activity change, negative = inhibition, % at 32.9 µM; 1,400 tested, under 10 active; influenza NS1 function cell assay, 15-point titration; further: 0% is about no effect
# PR8 titer: influenza virus titer reduction, NS1 project; shares compounds with NS1 function inh; MDCK infected influenza A/PR/8/34, virus titer TCID50; stronger effect = lower value; virus titer (log TCID50), log10 TCID50 at 5 µM; actives 30% (n = 95); AID 504647; call rule not given here
# * hit, by the source's call; ? = inconclusive; . = no result shown; [ ] = remark or other dose. Rows were chosen to be rich in hits. Some 9.5% of all compounds tested hit in one or more screens of this group. Unless noted, the call rests on the fitted dose curve.
SMILES,RE007 growth inh,NS1 function inh,Pf growth 96h,SARS PLP yeast,Pf growth 48h,Flu NS1 inh,others
Cc1ccc(N(CC(=O)N/N=C/c2ccco2)S(=O)(=O)c2ccccc2)cc1,6%,11µM*,?,1%,?,-19,PR8 titer=7.7
CC(=O)Nc1ccc(C(=O)OCC(=O)NC2CCCCCC2)cc1,-2%,.,.,.,.,.,
COc1ccc(-c2cc(C(F)(F)F)nc(SCC(=O)NCc3ccco3)n2)cc1OC,15%,2%,?,-8%,?,.,
Cc1cc(C)nc(SCC(=O)NCC2COc3ccccc3O2)n1 (stereo not drawn),2%,.,1%,1%,-17%,.,
CN1C(=O)C(c2nnc(Nc3cccc4ccccc34)s2)C2CC1(C)Oc1ccccc12 (stereo not drawn),-8%,11µM*,4.7µM*,11%,?,-21,
CN(C)/C=C/C(=O)c1nnn(C2CCCCC2)c1NC1CCCCC1,0%,7.9µM*,.,0%,5.2µM*,?,
Cc1ccc(NC(=O)c2cc3c(=O)oc4ccc(C)cc4c3s2)nc1,.,3%,34%,1%,10%,.,
O=C(CSc1nnc(-c2ccccc2)n1-c1ccccc1)NCc1ccco1,2%,18µM*,61%,-8%,-9%,1,
Cc1nc2c(C#N)c(C)[nH]n2c(=O)c1Cc1ccccc1,-15%,9%,19%,10%,17%,.,
COc1cccc(N=CNc2cccc(OC)c2)c1,3%,.,.,.,.,.,
CCC(C)c1c(O)nc(SCC(=O)c2ccccc2)[nH]c1=O (stereo not drawn),-9%,4.5µM*,?,-14%,20%,2,
O=C(Nc1ccc(Cl)c(Cl)c1)Nc1cc(S(=O)(=O)N2CCOCC2)ccc1N1CCCC1,-2%,11µM*,-2%,?,3%,7,
O=C(/C=C/c1cccnc1)c1cccc(O)c1,5%,?,-16%,-1%,-27%,?,
COc1cc2c(cc1OC)C(c1cccc([N+](=O)[O-])c1)N(C(=O)c1ccc(F)cc1)CC2 (stereo not drawn),10%,-2%,122%,3%,?,.,
CCn1c(N2CCN(CC(=O)c3c(C)n(C)c4ccc(OC)cc34)CC2)nc2c1c(=O)[nH]c(=O)n2C,-6%,11µM*,10µM*,-1%,?,-37,
COc1cccc(C2CCCCN(C)C2=O)c1 (stereo not drawn),9%,0%,8%,0%,?,.,
O=C(NCC1CCCO1)c1c(O)nc2sccn2c1=O (stereo not drawn),2%,.,-5%,-2%,0%,.,
O=C(Cc1c[nH]c2ccccc12)Nc1nc2ccccc2[nH]1,1%,11µM*,?,0%,19%,-1,
C#CCOCCOCCOCCNc1nc(N2CCN(C(=O)[C@H]([C@@H](C)CC)n3cc(CCCN=C(N)N)nn3)CC2)nc(N2CCN(C(=O)[C@H]([C@@H](C)CC)n3cc(CCC(=O)O)nn3)CC2)n1,-8%,.,.,.,.,.,
Cc1c(C(=O)NCCO)[n+](=O)c2ccccc2n1[O-],.,.,-30%,.,-8%,.,
CC(C)C[C@H](NC(=O)c1[nH]cnc1C(=O)N[C@@H](C)C(=O)OCc1ccccc1)C(=O)OC(C)(C)C,-8%,13µM*,0%,-2%,?,-28,
CC(/C=C/c1ccccc1)=N/NC(=O)c1nc2nc(C)cc(C)n2n1,2%,.,58%,-4%,29%,.,
CCOC(=O)c1ccc(S(=O)(=O)NCC(c2ccc(N(C)C)cc2)c2c[nH]c3ccccc23)cc1 (stereo not drawn),-17%,8.9µM*,-19%,-19%,-16%,?,
O=C(O)COC(=O)Cc1ccccc1Nc1c(Cl)cccc1Cl,7%,-29%,?,1%,?,.,
Cc1ccsc1C=Nc1c(C)n(C)n(-c2ccccc2)c1=O,0%,0%,.,4%,16%,.,
SMILES,RE007 growth inh,NS1 function inh,Pf growth 96h,SARS PLP yeast,Pf growth 48h,Flu NS1 inh,others
CCN(CC)C(=O)CSc1nc(O)cc(=O)n1-c1ccccc1OC,38%,8.9µM*,12%,3%,-16%,37,
O=c1cc(-c2ccc(F)cc2)[nH][nH]1,6%,13µM*,-24%,23%,-11%,20,
O=C(NCCc1ccc(O)c(O)c1)C1COc2ccccc2O1 (stereo not drawn),-4%,-3%,-68%,-3%,?,.,
COCC(C)n1c(C)cc(C(=O)CSc2nc(C)c(C)c(C)n2)c1C (stereo not drawn),0%,?,?,0%,?,-5,
Cc1cccc(NC(=O)CSc2nnc([C@@H](N)Cc3c[nH]c4ccccc34)o2)c1C,23%,11µM*,1.7µM*,2%,?,15,
CN(C)c1ccc(NC(=O)Nc2nc(C(N)C3CCCCC3)cs2)cc1 (stereo not drawn),-9%,.,.,.,.,.,
COc1cc(/C=N/NC(=O)c2ccc(CSc3nc4ccccc4[nH]3)cc2)cc(OC)c1OC,.,13µM*,0%,13%,?,?,PR8 titer=8
c1ccc(-c2nc3ccccc3[nH]2)nc1,-6%,4.5µM*,138%,-47%,133%,?,
CCCN(C(=O)Cc1ccc(S(=O)(=O)N2CCOCC2)s1)c1c(N)n(Cc2ccccc2)c(=O)[nH]c1=O,3%,.,.,.,.,.,
COc1cc(NS(=O)(=O)c2ccc(NC(=O)COc3ccccc3Cl)cc2)nc(OC)n1,-4%,14µM*,.,8%,.,-2,
CCNC(=S)N/N=C/c1ccc(F)cc1,.,.,?,?,-1%,.,
C=CCNC(=O)/C(=C\C=C\c1ccccc1)NC(=O)c1ccc(OCCCC)cc1,2%,11µM*,88%,-13%,35%,?,

# Screening results as filed in PubChem.
